# Inconclusive results are not listed. Values without a mark were called inactive. Active and inactive are the calls of the source. The call rests on the fitted dose curve; in most records, active means well fitted cell-killing curve with a large enough effect; inconclusive means small, poorly fitted or top-dose-only effect, or effect the other way; inactive means no such curve, though single readings can be large or run the other way.
# Assay: qHTS of pediatric cancer cell lines to identify multiple opportunities for drug repurposing: Confirmatory screen for MG 63 (6-TG R) cells (AID 1347119); further: nearly all actives have a fitted effect of over 55% in size
# Details: MG-63 (6-TG resistant) osteosarcoma viability; series mostly up to 45.9 µM; activity change, negative = cytotoxicity: at the top concentration
# Description: Drug repurposing or repositioning has been offered as a strategy for drug development in oncology programs. This approach has special potential for childhood cancers and other rare or orphan diseases, where the expected return on new drug development has been a disincentive to pharmaceuticals.
# In this project we exploit the poly-pharmacology of drugs to discover new indications via phenotypic screening of a panel of 19 well-characterized cell lines derived from solid tumors seen in children and adolescents. The goal is to identify approved drugs with previously unrecognized anticancer properties that has the potential to reveal new mechanisms and biological processes involved in carcinogenesis or drug resistance. We employed a titration-based paradigm (quantitative high-throughput screening or qHTS), where all compounds were tested at multiple concentrations for their effect on cell viability. Concentration-response curves (CRCs) were derived directly from the primary screen, and both potency and efficacy values were used to identify compounds with robust bioactivity profiles. We screened the NIH Chemical Genomics Center (NCGC) Pharmaceutical Collection (NPC) and Mechanism Interrogation Plate (MIPE) small molecule collections of approved and investigational compounds against these cell lines; and measured metabolically active cells after 48 hours of compound treatment as a proxy for cell viability.
# Assay Submitter: Nathalia J. Martinez, National Center for Advancing Translational Sciences, National Institutes of Health, Rockville, MD, USA; email: natalia.martinez@nih.gov
# [1] Shen, M et al. Quantitative high-throughput phenotypic screening of pediatric cancer cell lines identifies multiple opportunities for drug repurposing. Oncotarget 2017 Dec 19;9(4):4758-4772. PMID 29435139.
# The cells were obtained from University of North Carolina (UNC), Pediatric Preclinical Testing Program (PPT), and Coriell Institute (CI).
# qHTS cell viability assay:
# Cells were assayed in growth media at a density of 500-1,000 cells/well. Five microliters of cells were dispensed into 1,536-well, white, solid-bottom, TC-treated plates (Greiner Bio One) using a multidrop dispenser and incubated at 37 degrees C, 5% CO2, under a humidified atmosphere for 5 hours. Twenty-three nanoliters of compounds and controls (neutral control DMSO or positive control bortezomib at final concentration of 2.3 µM) were subsequently transferred by Kalypsys pintool. For primary screens, the MIPE collection was tested at 11-point dilutions (final concentrations range from 0.78 nM to 46 µM) and the NPC collection at 8-point dilutions (final concentrations range from 0.59 nM to 46 µM). Compounds tested in follow-up screens were assayed at 11-point dilutions. Cells were incubated for 48 hours, followed by addition of 3 µL of CellTiter-Glo (Promega). After a 15 min incubation at room temperature, samples were analyzed for luminescence intensity using a ViewLux High-throughput CCD imager equipped with clear filters.
# Potency means the concentration at half of the fitted maximal effect.
Compound,Potency,"activity change, negative = cytotoxicity [%]"
O=C(Nc1ccc([N+](=O)[O-])cc1Cl)c1cc(Cl)ccc1O,1620 nM (active),–
CCCCc1oc2ccccc2c1C(=O)c1cc(I)c(OCCN(CC)CC)c(I)c1,39800 nM (active),–
CC[C@@]1(O)C(=O)OCc2c1cc1n(c2=O)Cc2cc3c(CN(C)C)c(O)ccc3nc2-1,329 nM (active),–
NC(=O)NO,–,-11.3
COC(=O)Nc1nc2ccc(C(=O)c3cccs3)cc2[nH]1,147 nM (active),–
CC(C)Cc1ccc(C(C)C(=O)O)cc1 (centres undefined),–,-3.03
COc1cc2c(c(OC)c1OC)-c1ccc(OC)c(=O)cc1[C@@H](NC(C)=O)CC2,100 nM (active),–
CCC1(c2ccccc2)C(=O)NCNC1=O,–,-2.85
CS(=O)(=O)Nc1ccc([N+](=O)[O-])cc1Oc1ccccc1,16500 nM (active),–
O=C1c2c(O)ccc(O)c2C(=O)c2c(NCCNCCO)ccc(NCCNCCO)c21,414 nM (active),–
CC(CCc1ccc(O)cc1)NCCc1ccc(O)c(O)c1 (centres undefined),–,7.9
CC#C[C@]1(O)CC[C@H]2[C@@H]3CCC4=CC(=O)CCC4=C3[C@@H](c3ccc(N(C)C)cc3)C[C@@]21C,–,-20.3
Clc1ccc2nsnc2c1NC1=NCCN1,–,-9.86
CN(Cc1cnc2nc(N)nc(N)c2n1)c1ccc(C(=O)N[C@@H](CCC(=O)O)C(=O)O)cc1,–,7.35

# Source: PubChem BioAssay (NCATS)
